Shown are actives, neighbours in structure and some others; about 2.9% of the full set was active somewhere.
a7 integrin act – qHTS for Activators of Integrin-Mediated Alleviation for Muscular Dystrophy; alpha7betagal myoblasts, beta-gal FDG fluorescence, 48 h; actives 0.064% (n = 350,000); Potency, µM (highest dose often 38.3 µM), for the others: at the highest dose activation, actives largely listed as activators; AID 624291, 2012;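 also: potency is read from the fitted curve at half-maximal effect; 100% = response of the positive control SU9516; nearly all actives have a fitted effect of over 60% in size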
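alpha7betagal+/- myoblasts (passage 13, 250/well) treated 48 h at 37C with compounds at 1:260 dilution of DMSO stock. Lysed, then beta-galactosidase activity read as FDG fluorescence (ex 480/em 540) after 30 min, with pre-read for autofluorescence.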
DRD3 antagonist – qHTS of D3 Dopamine Receptor Antagonist: qHTS. D(3) dopamine receptor (Homo sapiens), P35462. D3R cells, DiscoveRx beta-arrestin luminescence, antagonist mode; hits give low values. max response, negative = inhibition, %. actives 2.5% (n = 360,000). AID 652054, 2013; in the data active = max response below about -50%; inconclusive = no clear call, values can overlap the other calls; also: % is scaled to controls: 0 for no effect and ±100 for the full control effect
Target sequence (P35462 whole entry, looked up): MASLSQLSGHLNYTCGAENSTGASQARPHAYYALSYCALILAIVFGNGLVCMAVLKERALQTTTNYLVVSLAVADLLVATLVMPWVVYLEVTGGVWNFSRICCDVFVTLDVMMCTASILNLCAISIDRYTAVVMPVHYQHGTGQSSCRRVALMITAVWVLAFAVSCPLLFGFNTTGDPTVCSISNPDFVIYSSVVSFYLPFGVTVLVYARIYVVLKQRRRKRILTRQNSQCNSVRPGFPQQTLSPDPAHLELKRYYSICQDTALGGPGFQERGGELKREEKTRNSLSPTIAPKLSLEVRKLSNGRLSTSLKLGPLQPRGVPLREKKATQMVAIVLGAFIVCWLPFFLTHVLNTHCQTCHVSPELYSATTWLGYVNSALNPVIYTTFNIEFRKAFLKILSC
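Cells plated overnight at 1500 cells/well, then exposed to library compounds with dopamine controls for 90 minutes at 37 degrees C. DiscoveRx reagent added for 30–60 minutes at room temperature; luminescence read, quantitative HTS format.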
IDH1 R132H inh – qHTS for Inhibitors of mutant isocitrate dehydrogenase 1 (IDH1): qHTS; Isocitrate dehydrogenase [NADP] cytoplasmic (Homo sapiens), O75874; actives 0.093% (n = 390,000); Potency, µM (series often up to 76.6 µM), for the others: at the top dose activity change, negative = inhibition, hits mostly inhibitors; AID 602179, 2012; IDH1-R132H enzyme, NADPH consumption, diaphorase/resazurin fluorescence; also: potency is read from the fitted curve at half-maximal effect; % is scaled to controls: 0 for no effect and ±100 for the full control effect; nearly all actives have a fitted effect of over 65% in size
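IDH1-R132H (0.5 ug/mL dispensed) in pH 7.5 Tris buffer was preincubated 30 min with compound, then given a substrate mix of 0.016 mM NADPH and 2 mM alpha-KG for 80 min at room temperature; remaining NADPH was read by diaphorase/resazurin fluorescence.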
D3 ag – qHTS of D3 Dopamine Receptor Agonist: qHTS | actives 0.58% (n = 410,000) | D(3) dopamine receptor (Homo sapiens), P35462 | max activation, % | AID 652048, 2013 | D3R DiscoveRx beta-arrestin cells, luminescence, 90 min; in the data active = max activation above about 30%; also: 0% is about no effect
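Agonist mode: compounds and dopamine controls were applied to plated cells for 90 min at 37 degrees C after an overnight attachment at 1500 cells/well. Luminescent read-out followed 30 - 60 minutes at room temperature with DiscoveRx detection reagent.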
B2AR arrestin – qHTS assay of beta-arrestin-biased ligands of beta2-adrenergic receptor. Beta-2 adrenergic receptor (Homo sapiens), P07550. beta-arrestin recruitment to beta2AR, cell-based reporter. Potency, µM (highest dose often 46.1 µM), for inactives: at the top dose activation, hits mostly activators. actives 0.02% (n = 330,000). AID 492947, 2010;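 also: potency is read from the fitted curve at half-maximal effect; 0% = DMSO controls and full agonism = EC100 isoproterenol or metaproterenol; nearly all actives have a fitted effect of over 65% in size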
The depositor's hits bear a star; ? = inconclusive; nt = not tested or not shown; ! = not active in a repeat; [ ] = another dose, or the depositor's remark. Unless noted, calls follow the shape of the dose curve; as a rule, active = well fitted curve in the direction sought with a large enough effect; inconclusive = small, poorly fitted or top-dose-only effect, or another doubt; inactive = no such curve, though single readings can be large; an effect the other way counts as inactive or inconclusive.

SMILES	a7 integrin act	DRD3 antagonist	IDH1 R132H inh	D3 ag	B2AR arrestin
CC(C)(C)OC(=O)NCc1ccc(CNC(=O)c2nc[nH]c2C(=O)NCc2ccccc2)cc1	-33%	21	4%	12	-1%
CCc1nc2c(OCC=C(C)C)cccn2c1N(C)C(=O)c1ccc(OC)cc1	nt	-61*	nt	2	nt
COc1cc(NC(=O)Cn2nc(C(F)(F)F)c3c2CCC3)cc(OC)c1OC	nt	nt	0%	-4	nt
CN(C)c1nc(N/N=C/c2ccccc2O)nc(Nc2ccc(F)cc2)n1	-30%	-85*	5%	-36	?
O=[N+]([O-])c1c(Nc2ccccn2)cc(Cl)c2nonc12	-81%	-86*	1%	-16	4%
O=C(NNC1=NCCC1)c1cccc(Br)c1	13%	-58*	-12%	-2	-1%
CCn1nc(-c2ccccc2)c(-c2ccccc2)c(C(=O)Nc2nc(C)c(C(C)=O)s2)c1=O	nt	nt	-11%	22	nt
CC(C)=CCC[C@](C)(OC1OC(COC2OCC(O)C(O)C2O)C(O)C(O)C1O)C1CC[C@]2(C)C1C(O)CC1[C@@]3(C)CCC(O[C@@H]4O[C@H](CO)C(O)C(O)C4O[C@@H]4OC(CO)C(O)C(O)C4O)C(C)(C)C3CC[C@]12C (some centres not stated)	22%	1	2%	10	0%
O=C(NCc1cccnc1)c1cccc(C(F)(F)F)c1	22%	-9	15%	-18	-2%
CCc1ccccc1NC(=O)CSc1nc2c(oc3ccccc32)c(=O)n1C	nt	nt	19%	8	nt
COC(=O)c1c(-c2cc(OC)cc(OC)c2)sc2ccc(OC)cc12	-3%	10	-3%	62*	5%
CC1=NN(C(N)=S)C(=O)C1N=Nc1cccc(C)c1 (configuration not stated)	11%	-18	-2%	3	1.3µM*
CC(C)(C)c1cc(C(=O)N/N=C/c2cc3c(cc2Br)OCO3)n[nH]1	8%	-88*	9%	-24	0%
CCCCNCCOCCOc1ccc(C)cc1[N+](=O)[O-]	-37%	-53*	1%	-5	-1%
Cc1ccccc1C(=O)NC(=S)Nc1ccc(S(=O)(=O)N2CCN(C)CC2)cc1	9%	-12	2%	-3	2%
Cc1c(CC(=O)N2CCCCC2)c(=O)oc2cc3occ(C(C)(C)C)c3cc12	nt	nt	-8%	11	nt
CC(=O)c1cc(-c2ccc(F)cc2)n(CCC(=O)NCc2ccccc2C)c1C	nt	nt	-8%	-14	nt
Cc1cc2c(cc1[N+](=O)[O-])NC(CNC(C)C)CC2 (configuration not stated)	-53%	-83*	5%	-7	-1%
Cc1ccccc1OCC(=O)N/N=C/c1ccc(N(C)C)cc1	-15%	1	-8%	-5	0%
O=C(c1cc(S(=O)(=O)N2CCOCC2)ccc1F)N(CCc1ccccc1)Cc1ccccc1	-37%	-92*	12%	96*	0%
CCOc1ccc(NC(=O)NCCN2CCN(c3ccccc3F)CC2)cc1	-4%	-69*	2%	8	0%
CC(C(=O)Nc1cc(Cl)cc(Cl)c1)N1CCCC1 (configuration not stated)	-2%	-110*	-7%	-16	0%
CCOC(=O)c1ccccc1NC(=O)CSc1nnc(Cc2cccn2C)n1-c1ccc(C)cc1	-54%	21	-6%	39*	0%
Cc1ccc(C(=O)NC2CCN(Cc3ccccc3)CC2)cc1S(=O)(=O)N1CCOCC1	-31%	-67*	9%	-34	-1%
CCCCNC(=O)COC(=O)c1c2c(nc3ccccc13)/C(=C/c1cccs1)CC2	-15%	11	2%	69*	0%
SMILES	a7 integrin act	DRD3 antagonist	IDH1 R132H inh	D3 ag	B2AR arrestin
COc1ccc2sc(N(Cc3cccnc3)C(=O)c3ccc4c(c3)OCCO4)nc2c1	nt	nt	-3%	1	nt
CCOC(=O)N1CCN(Cc2ccccc2Cl)CC1	18%	-12	2%	-7	nt
COc1ccc(CC(C)N2CCN(Cc3ccccc3)CC2)c(OC)c1 (configuration not stated)	-9%	-84*	-1%	-39	0%
Clc1cc2nc[nH]c2cc1Cl	-20%	10	6%	37*	-1%
COc1ccccc1NS(=O)(=O)c1cccc(C(=O)N(C)Cc2cccs2)c1	3%	-13	9%	-3	0%
COc1ccc(CNc2ncnc3c2c(-c2ccccc2)cn3-c2ccc(C)c(Cl)c2)cc1	nt	nt	-11%	8	nt
COc1ccccc1Cc1c(-c2cccc(Br)c2)nc2ccc(Br)cn12	nt	-20	nt	-4	nt
COc1cc(C2C(C(=O)c3ccco3)=C(O)C(=O)N2c2cc(C)on2)cc(Br)c1O (configuration not stated)	8%	-73*	8%	-13	0%
COc1ccc(C(CNC(=O)CNC(=O)c2cccc(C)c2)N2CCCCC2)cc1 (configuration not stated)	-4%	-52*	6%	-27	nt
C=CCn1c(SCc2c(C)noc2C)nc2sc(C)c(C)c2c1=O	14%	-16	4%	35*	0%
O=C1c2[nH]nc(-c3ccccc3O)c2C(c2cccc(Cl)c2)N1Cc1ccco1 (configuration not stated)	-22%	-9	?	13	-1%
Oc1cnc2ccccc2c1CN1CCOCC1	-4%	-77*	-1%	-3	-1%
Nc1cc(=O)[nH]c(SCc2ccc(Cl)cc2Cl)n1	-17%	20	3%	30*	0%
CN(C(=O)COC(=O)c1cc(S(=O)(=O)N2CCOCC2)ccc1F)C1CCS(=O)(=O)C1 (configuration not stated)	16%	18	3%	11	0%
COc1ccccc1C(=O)NCCn1cc(SCc2ccc(C)cc2)c2ccccc21	nt	nt	-4%	5	nt
O=C(C1CCC(CNS(=O)(=O)c2cccs2)CC1)N1CCN(c2ccc(Cl)cc2)CC1 (configuration not stated)	38%	98	-3%	41*!	-1%
O=C(COC(=O)Cn1[nH]c(=O)c2ccccc2c1=O)NNC(=O)c1ccc(Br)cc1	-47%	-118*	-12%	-34	0%
COc1ccc(CCC(C)NCc2cc(OC)cc(OC)c2)cc1 (configuration not stated)	0%	13	-6%	-6	0%

Screening results from PubChem.
